Screening results as filed in PubChem BioAssay.
p97 ATPase inh – inhibitors of human p97 ATPase | P55072 | recombinant p97 ATPase, Kinase-Glo ATP luminescence, 3 h | inhibition, % at 8 µM | actives 0.42% (n = 220,000); in the data active = inhibition above about 15%;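 also: 0% = DMSO vehicle and 100% = wells lacking enzyme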
UBC9 SUMO inh – blocks human SUMOylation mediated by UBC9 | HTRF SUMOylation assay, SAE1/SAE2 + UBC9, in vitro | AID 2006 | inhibition, % at 35 µM | actives 0.36% (n = 290,000) | P63279; in the data active = inhibition above about 50%, passing the limit was not always enough
Furin inh – human furin inhibition; P09958; purified furin, fluorogenic substrate cleavage; inhibition, % at 20 µM or 30 µM; actives 0.061% (n = 220,000); AID 463115; in the data active = inhibition above about 25%
Target sequence (P09958 108-714 limits assumed): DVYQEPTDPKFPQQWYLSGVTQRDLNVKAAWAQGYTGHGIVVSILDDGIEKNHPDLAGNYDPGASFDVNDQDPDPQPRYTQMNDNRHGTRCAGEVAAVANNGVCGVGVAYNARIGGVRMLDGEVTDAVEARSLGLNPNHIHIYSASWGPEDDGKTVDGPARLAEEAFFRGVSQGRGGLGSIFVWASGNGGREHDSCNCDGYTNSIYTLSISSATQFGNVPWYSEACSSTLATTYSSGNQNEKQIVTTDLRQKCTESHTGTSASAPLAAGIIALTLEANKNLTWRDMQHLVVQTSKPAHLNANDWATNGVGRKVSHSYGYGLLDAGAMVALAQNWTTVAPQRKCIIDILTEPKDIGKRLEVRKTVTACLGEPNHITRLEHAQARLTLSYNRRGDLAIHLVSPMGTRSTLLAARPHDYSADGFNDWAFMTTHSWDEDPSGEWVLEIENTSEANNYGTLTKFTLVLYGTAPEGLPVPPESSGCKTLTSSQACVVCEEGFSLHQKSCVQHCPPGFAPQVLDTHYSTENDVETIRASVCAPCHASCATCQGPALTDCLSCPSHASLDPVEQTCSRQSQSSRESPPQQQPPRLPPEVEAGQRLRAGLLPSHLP
DTT redox prof – compounds producing H2O2 with reducing agent – biochemical, NIH compound library profiling, artefact control for MLSCN library redox annotation, primary screen; DTT-dependent redox cycling H2O2, phenol red/HRP absorbance; 100% = 100 µM peroxide control, 0% = buffer; activation, % at 10 µM; actives 0.03% (n = 200,000); AID 878;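 active = activation of at least 50% relative to the plate's high and low controls in the primary single-dose screen; inactive = activation below 50%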;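 also: compound incubated with DTT at 0.8 mM final as the reducing agent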
PKD1 kinase inh – PKD1 (human) kinase inhibition. inhibition, % (test concentration not listed). Q15139. actives 0.056% (n = 200,000). PKD1 kinase fluorescence polarization assay. AID 797; in the data active = inhibition above about 50%
FAS-TE inh – FAS thioesterase (human) inhibition; P49327; recombinant FAS-TE, OMFH fluorogenic substrate, fluorescence endpoint; inhibition, % at 15 µM; actives 0.67% (n = 360,000); AID 602261;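 active = compounds whose normalised, plate-corrected inhibition of enzyme fluorescence in the single-dose primary screen is 50% or more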;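 also: 0% = DMSO with enzyme and 100% = substrate without enzyme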
p97 confirm – human p97 ATPase inhibition, confirmation; actives 44% (n = 760); recombinant p97 ATPase, Kinase-Glo ATP luminescence; inhibition, % at 8 µM; shares compounds with p97 ATPase inh; AID 1517;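 active = percent inhibition of p97 ATPase above a set limit, the primary screen's mean plus 3 SD, cut at about 15% in these data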;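 also: 0% = DMSO wells and 100% = wells lacking p97 protein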
An asterisk follows results filed as active. The list is not random: actives were taken first. Their share in the collection is about 1.2%.

Results for N#Cc1c(NC(=O)c2ccccc2Cl)n(Cc2ccccc2)c2nc3ccccc3nc12 ?
p97 ATPase inh: 38*; UBC9 SUMO inh: 100*; Furin inh: -15; DTT redox prof: 4; PKD1 kinase inh: 1; FAS-TE inh: 40; p97 confirm: 47*

Results for CC(C)c1nc2sc3c(=O)[nH]cnc3c2c2c1CCCC2 ?
p97 ATPase inh: 16*; UBC9 SUMO inh: 17; Furin inh: -13; FAS-TE inh: -2; p97 confirm: 20*

Results for O=C1CCC/C1=C/Nc1ccc(Cl)cc1 ?
p97 ATPase inh: 3; UBC9 SUMO inh: 5; Furin inh: -8; DTT redox prof: 3; PKD1 kinase inh: -3; FAS-TE inh: -3

What do the screens show for `NC(=O)c1ccc(NC(=O)COC(=O)c2cc([N+](=O)[O-])ccc2N2CCOCC2)cc1`?
FAS-TE inh: 36

Results for CCCN(CC(=O)Nc1ccccc1C)C(=O)c1ccc(COc2ccccc2)cc1 ?
UBC9 SUMO inh: 3; FAS-TE inh: 13

How did CC(C)c1nc2sc3c(=S)nc[nH]c3c2c2c1CCC2 do in these assays?
p97 ATPase inh: 42*; UBC9 SUMO inh: 6; Furin inh: -23; FAS-TE inh: 3; p97 confirm: 41*

How did O=C(CSc1nnnn1-c1ccccc1)NC(=O)Cc1ccccc1 do in these assays?
FAS-TE inh: 8

How did COc1ccc(NC2=C(Cl)C(=O)N(c3ccccc3)C2=O)c(OC)c1 do in these assays?
p97 ATPase inh: 25*; UBC9 SUMO inh: -1; Furin inh: -31; DTT redox prof: 0; PKD1 kinase inh: -3; FAS-TE inh: 29; p97 confirm: 7

How did CSc1ccc(S(=O)(=O)NC2CC2)cc1 do in these assays?
UBC9 SUMO inh: 16; FAS-TE inh: 1

How did Nc1c(N2CCCC2)cc(Cl)c2nonc12 do in these assays?
p97 ATPase inh: 32*; Furin inh: -14; DTT redox prof: 6; PKD1 kinase inh: 2; FAS-TE inh: -7; p97 confirm: 20*

Results for O=C(c1ccccc1O)N1N=C(C(F)(F)F)CC1(O)c1ccc([N+](=O)[O-])cc1 (configuration not stated) ?
UBC9 SUMO inh: -2; FAS-TE inh: 30

What do the screens show for `CC(=O)c1ccc2cccc3c2c1N=CN3C`?
p97 ATPase inh: 32*; UBC9 SUMO inh: 77; Furin inh: -22; DTT redox prof: 0; PKD1 kinase inh: -8; FAS-TE inh: -13; p97 confirm: 5

What do the screens show for `Cc1[nH]c2ccccc2c1/C=N/NC(=O)c1cc(-c2ccccc2)n[nH]1`?
p97 ATPase inh: 21*; UBC9 SUMO inh: -38; Furin inh: 4; FAS-TE inh: 22; p97 confirm: 17*

Results for CC(C)N1C(=O)CC(Nc2cccc3cccc(N)c23)C1=O (configuration not stated) ?
p97 ATPase inh: 18*; UBC9 SUMO inh: 87; Furin inh: -21; DTT redox prof: -1; PKD1 kinase inh: 3; FAS-TE inh: 1; p97 confirm: 3

What do the screens show for `COc1ccc(CNc2ncnc3c2[nH]c2ccccc23)cc1`?
p97 ATPase inh: 16*; UBC9 SUMO inh: -6; Furin inh: -5; FAS-TE inh: 13; p97 confirm: 20*

How did COc1cc(NCCCC(C)N)c2ncccc2c1 (configuration not stated) do in these assays?
p97 ATPase inh: 15*; Furin inh: -19; DTT redox prof: -2; PKD1 kinase inh: 2; FAS-TE inh: 23; p97 confirm: 8

What do the screens show for `Oc1ccc(-c2csc(-c3c[nH]c4ccccc34)n2)c(O)c1`?
p97 ATPase inh: 19*; UBC9 SUMO inh: 3; Furin inh: -23; DTT redox prof: 0; PKD1 kinase inh: -1; FAS-TE inh: 16; p97 confirm: 22*

Results for COc1ccc(C(CNC(=O)c2c(C)nn(Cc3ccc(C)cc3)c2Cl)N2CCOCC2)cc1 (configuration not stated) ?
FAS-TE inh: 9

Results for CC(C)N1CCC(C)(C(=O)Nc2cccc(Oc3ccccc3)c2)C1 (configuration not stated) ?
FAS-TE inh: -7

What do the screens show for `Cc1cc(C(=O)N2CCC2(C)C(=O)NS(=O)(=O)c2ccc(Cl)cc2)nn1C` (configuration not stated)?
FAS-TE inh: -10

Results for NC(=O)C(=CNc1nc(-c2ccc(Cl)c(Cl)c2)cs1)C(N)=O ?
p97 ATPase inh: 26*; UBC9 SUMO inh: 31; Furin inh: -7; p97 confirm: 19*

What do the screens show for `COCCN1C(=O)COc2ccccc2C1C(=O)NCc1ccccc1` (configuration not stated)?
FAS-TE inh: -10

How did O=C(Nc1cccc(F)c1)C1CCN(C(=O)N2CCOc3ccccc32)CC1 do in these assays?
UBC9 SUMO inh: -4; FAS-TE inh: -4

What do the screens show for `CCC12CN(C(=O)c3ccc(OC)cc3)CC(CC)(CN(C(=O)c3ccc(OC)cc3)C1)C2=O`?
p97 ATPase inh: 4; UBC9 SUMO inh: 16; Furin inh: -11; DTT redox prof: 0; PKD1 kinase inh: 2; FAS-TE inh: -7

How did CNc1snc(C)c1C(=O)OC(C)C(=O)Nc1ccccc1 (configuration not stated) do in these assays?
FAS-TE inh: -6

What do the screens show for `CSc1nsc(SCc2ccc(Cl)cc2)n1`?
p97 ATPase inh: 26*; UBC9 SUMO inh: -12; Furin inh: -15; DTT redox prof: 3; PKD1 kinase inh: -6; FAS-TE inh: 19; p97 confirm: 0

What do the screens show for `CCN1C(=O)[C@H]2[C@@H](c3ccc(C)cc3)N3C(=O)N(c4cccc(C)c4)C(=O)[C@@]3(Cc3ccccc3)[C@H]2C1=O`?
UBC9 SUMO inh: -4; FAS-TE inh: 4

Results for CC1=NN(c2ccc(Cl)cc2)C(=O)C1C(c1cccc(O)c1)c1c(C)[nH]n(-c2ccc(Cl)cc2)c1=O (configuration not stated) ?
p97 ATPase inh: 17*; Furin inh: -32; DTT redox prof: 0; PKD1 kinase inh: 0; FAS-TE inh: 33; p97 confirm: 8

Results for Fc1ccc(-c2nc3ccncc3[nH]2)cc1 ?
p97 ATPase inh: -10; UBC9 SUMO inh: 19; Furin inh: 1; DTT redox prof: -2; PKD1 kinase inh: -4; FAS-TE inh: -40

Results for O=S(=O)(c1ccc2oc(=S)[nH]c2c1)N1CCCCC1 ?
p97 ATPase inh: 21*; UBC9 SUMO inh: -9; Furin inh: -27; FAS-TE inh: -1; p97 confirm: 4

What do the screens show for `O=C(COC(=O)C1CCN(S(=O)(=O)c2cccs2)CC1)Nc1ccccc1`?
p97 ATPase inh: 0; UBC9 SUMO inh: 0; Furin inh: -23; DTT redox prof: -2; PKD1 kinase inh: -6; FAS-TE inh: 0
